Screening results as filed in PubChem.
proKLK7 act – proKLK7 (human) activation, primary screen; P49862; purified proKLK7, EDANS-DABCYL substrate fluorescence; 100% is mature enzyme control, 0% vehicle; activation, % at 7 µM; 370,000 compounds, 0.9% hits; AID 652039;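 active = activation above the mean of all tested compounds plus 3 SD, computed per campaign excluding outliers beyond control limits, cut at about 13% in these data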
ADAM10 inh – inhibitors of human ADAM10. O14672. recombinant ADAM10, EDANS/DABCYL FRET peptide cleavage, 3 h. inhibition, % at 7 µM. 370,000 compounds, 0.62% hits. AID 720582;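 active = inhibition above a per-campaign cutoff equal to the mean of compounds falling between control-based bounds plus 3 SD, cut at about 20% in these data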;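 also: 0% = DMSO wells while the 100% control is not disclosed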
PLC-beta3 inh – blocks human PLC-beta3 enzyme activity; Purified PLC-beta3, fluorogenic substrate, fluorescence; inhibition, % at 12.2 µM; 370,000 compounds, 0.18% hits; in the data active = inhibition above about 11%;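 also: 0% = median of compound wells on plate and 100% = full blocker control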
Target sequence (Q01970 whole entry, looked up): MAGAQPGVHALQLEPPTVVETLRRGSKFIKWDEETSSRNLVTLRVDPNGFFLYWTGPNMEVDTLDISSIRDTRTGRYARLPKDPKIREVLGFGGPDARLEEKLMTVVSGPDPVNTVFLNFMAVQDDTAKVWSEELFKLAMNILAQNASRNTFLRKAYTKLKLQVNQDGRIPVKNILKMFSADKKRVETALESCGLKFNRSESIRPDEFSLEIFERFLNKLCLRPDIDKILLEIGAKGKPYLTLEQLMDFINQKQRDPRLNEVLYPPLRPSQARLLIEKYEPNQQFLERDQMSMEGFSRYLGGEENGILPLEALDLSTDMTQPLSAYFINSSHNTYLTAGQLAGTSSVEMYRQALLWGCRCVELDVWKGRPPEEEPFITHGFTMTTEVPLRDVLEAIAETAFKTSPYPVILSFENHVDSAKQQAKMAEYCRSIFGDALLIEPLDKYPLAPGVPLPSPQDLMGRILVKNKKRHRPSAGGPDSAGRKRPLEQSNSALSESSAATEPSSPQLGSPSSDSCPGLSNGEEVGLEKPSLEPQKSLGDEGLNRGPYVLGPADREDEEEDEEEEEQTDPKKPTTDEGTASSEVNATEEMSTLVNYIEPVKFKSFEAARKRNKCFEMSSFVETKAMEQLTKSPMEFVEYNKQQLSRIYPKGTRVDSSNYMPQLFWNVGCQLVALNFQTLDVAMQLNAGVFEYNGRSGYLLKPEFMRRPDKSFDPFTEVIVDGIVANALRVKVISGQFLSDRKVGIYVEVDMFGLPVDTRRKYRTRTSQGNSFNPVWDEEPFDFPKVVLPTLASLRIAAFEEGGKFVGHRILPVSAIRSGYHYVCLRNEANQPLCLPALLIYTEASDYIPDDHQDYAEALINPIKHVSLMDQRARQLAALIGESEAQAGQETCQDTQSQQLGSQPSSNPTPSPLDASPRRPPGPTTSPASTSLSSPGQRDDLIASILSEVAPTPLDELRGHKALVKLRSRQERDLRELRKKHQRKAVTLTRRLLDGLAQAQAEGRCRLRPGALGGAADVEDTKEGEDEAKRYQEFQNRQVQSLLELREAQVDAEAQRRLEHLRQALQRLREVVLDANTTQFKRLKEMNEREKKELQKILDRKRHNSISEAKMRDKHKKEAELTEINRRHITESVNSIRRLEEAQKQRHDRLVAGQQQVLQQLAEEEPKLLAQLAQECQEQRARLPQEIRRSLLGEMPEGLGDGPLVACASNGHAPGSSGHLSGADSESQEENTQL
PLC-gamma1 inh – blocks human PLC-gamma1 enzyme activity. P19174. purified PLC-gamma1, fluorogenic substrate, fluorescence. inhibition, % at 12.2 µM. 370,000 compounds, 0.84% hits; in the data active = inhibition above about 9.5%
ADAM17 inh – ADAM17 inhibition, QFRET primary screen; P78536; inhibition, % at 6.95 µM; recombinant ADAM17, EDANS/DABCYL FRET peptide cleavage; 370,000 compounds, 0.83% hits;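 active = inhibition above the mean of compounds lying between control limits plus 3 SD, set per campaign, cut at about 8.5% in these data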;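 also: 0% = DMSO-only wells as the low control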
KLK7 act conf – confirmation of human kallikrein-7 zymogen activators; shares compounds with proKLK7 act; purified proKLK7, EDANS-DABCYL substrate fluorescence; scaled: vehicle 0, mature enzyme 100; activation, % at 7 µM; 3,200 compounds, 68% hits;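 active = activation, as change over the incubation, above the mean of all tested compounds plus 3 SD, cut at about 13% in these data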
EDANS interfere – optically interferes with EDANS-DABCYL signal, flagging KLK7 hits; 3,200 compounds, 80% hits; EDANS-DABCYL substrate fluorescence interference, no enzyme, 4 h; solvent 0%, active enzyme control 100%; AID 686952; shares compounds with proKLK7 act; activation, % at 7 µM;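 active = activation above the all-compound mean plus 3 SD, ignoring values outside control-based bounds, cut at about 4.8% in these data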;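 also: value is the 4 h activation minus the activation read at time zero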
EDANS interf – optically interferes with EDANS-DABCYL fluorescence, kallikrein-7 activator counter-screen; EC50, µM; 250 compounds, 20% hits; shares compounds with proKLK7 act; EDANS-DABCYL peptide fluorescence interference, no enzyme; AID 720493;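 active = compounds that raise the fluorescence signal in this interference counterscreen, with EC50 at or below 10 µM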;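 also: intact quenched peptide substrate alone read at 355 nm excitation and 520 nm emission; signal is fluorescence gain from T0 to T4 after four hours at room temperature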
Active calls of the source: *; i = inactive; . = not tested or not shown. Hits are enriched below; roughly 2.9% of the tested compounds scored in any of these assays.

SMILES | proKLK7 act | ADAM10 inh | PLC-beta3 inh | PLC-gamma1 inh | ADAM17 inh | KLK7 act conf | EDANS interfere | others
CCCCCNc1nc(NCCCO)c(C#N)c2c1CN(C)CC2 | 20* | i | i | i | -190 | 17* | 23*
O=C1CCC(C(=O)OCc2cc(=O)oc3ccc4ccccc4c23)=NN1 | 145* | i | -209 | -149 | -244 | 357* | 371*
CCC(=O)Nc1c2c(nn1-c1ccc(OC)cc1)CS(=O)C2 (stereo not given) | 0 | -14 | 5 | 0 | -3 | . | .
O=C(O)c1cc2c(s1)-c1ccccc1CC2 | 5 | i | -47 | -48 | -386 | . | .
CC(c1ccccc1)C1CC(=O)N(Cc2ccco2)C1=O (stereo not given) | 119* | -4 | -5 | -6 | -2 | 2 | 0
Cc1[nH]c(=O)[nH]c(=O)c1S(=O)(=O)NCCOC12CC3CC(CC(C3)C1)C2 | 0 | -2 | 1 | 7 | 0 | . | .
O=C(C[n+]1cc(Br)cc2ccccc21)c1ccc(Cl)cc1 | -1 | 1 | -10 | -6 | -6 | . | .
CCc1ccccc1NC(=O)CSc1nc2ccccc2nc1N1CCOCC1 | 0 | -3 | 1 | 2 | 1 | . | .
OCc1ccccc1-c1cnc2cccnn12 | 82* | i | i | i | i | 66* | 79*
CCOC(=O)C1CCCN(C(=O)CS(=O)(=O)Cc2ccccc2)C1 (stereo not given) | 0 | 0 | -1 | 0 | -4 | . | .
CCn1cc(CN2CCCC(C(=O)Nc3ccc(-c4nc5ccccc5[nH]4)cc3)C2)c(C)n1 (stereo not given) | 0 | -22 | -16 | -2 | -12 | . | .
COc1cc(/C=C/C(=O)c2ccc(O)cc2)ccc1OCC#N | 16* | -18 | -18 | -12 | 4 | 3 | 4.2*
CS(=O)(=O)Nc1ccc(-c2cnc3cccnn23)cc1 | 76* | -325 | i | i | -106 | 14* | 11* | EDANS interf=i
Cc1oc2c(CN3CCC(C)CC3)c(O)ccc2c(=O)c1-c1ccccc1 | 37* | i | i | i | i | 40* | 45*
Cc1cccc(C(=O)NC(C(=O)Nc2cccc(S(=O)(=O)N3CCCC3)c2)C(C)C)c1 (stereo not given) | 0 | -2 | 3 | 3 | 4 | . | .
COc1ccc(OC)c(/C=C/C(=O)OCC(=O)NCc2ccccc2)c1 | 15* | -143 | i | -406 | -47 | 4 | 8.3*
COc1ccc(OC)c(/C=C/C(=O)N(C)CC(=O)Nc2ccc(C)cc2)c1 | 27* | i | i | i | -362 | 64* | 68*
CC(=O)c1ccc(NC(=O)CSc2nnc(-c3ccco3)c(-c3ccco3)n2)cc1 | 0 | -6 | -23 | -14 | -1 | . | .
Fc1cccc(Cl)c1CSc1ccc2nnc(-c3ccccn3)n2n1 | 0 | 8 | -4 | 1 | -2 | . | .
O=C(O)c1cccc(NC(=S)N/N=C/c2ccccc2OCc2cccc(Br)c2)c1 | 0 | -4 | -25 | -21 | -3 | . | .
CC1CCN(CCCNC(=O)c2coc3nc4ccccc4nc23)CC1 | 49* | i | i | -448 | i | 64* | 69*
Cn1c(=O)c2cc(NC(=S)NCc3ccccc3F)ccc2n1C | 34* | i | i | i | i | 10 | 8.7*
O=C(CSc1n[nH]c(=O)n1C1CC1)Nc1ccc(Cl)c(Cl)c1 | 0 | 4 | -4 | 5 | -1 | . | .
Cc1cccc(NC(=O)CS(=O)(=O)c2cn(C)c3ccccc23)c1 | 0 | 1 | 2 | 2 | -2 | . | .
CCN(CC)CCNC(=O)c1ccc(NC(=O)c2cc(-c3ccco3)nc3ccccc23)cc1 | 31* | -406 | -493 | -352 | -148 | -34 | -21
SMILES | proKLK7 act | ADAM10 inh | PLC-beta3 inh | PLC-gamma1 inh | ADAM17 inh | KLK7 act conf | EDANS interfere | others
COC(=O)c1ccc(-c2nc3ccccc3[nH]2)cc1 | 43* | i | i | i | i | 79* | 73*
CCC(=O)Oc1ccc2c(c1)OC1(OC(C)=O)OC(C)CC1=C2C (stereo not given) | 297* | i | i | i | i | 610* | 615*
COc1ccc(OC)c(/C=C/C(=O)OCC(=O)NCc2cccs2)c1 | 15* | -165 | i | i | -43 | 9 | 21*
COc1cccc(C(=O)Nc2cccc(C(=O)N3CCOCC3)c2)c1 | -1 | -11 | 0 | 2 | -4 | . | .
COc1cccc2c(=O)cn[nH]c12 | 84* | i | i | i | -412 | 66* | 64*
O=C(NCc1ccccc1)C1CCCN1S(=O)(=O)c1ccc(F)cc1 (stereo not given) | 0 | 5 | 1 | 9 | 2 | . | .
COc1ccc(/C=N/NC(=O)c2cc(-c3ccccc3)nc3ccccc23)c(OC)c1 | 275* | 4 | -195 | -133 | -10 | 171* | 220*
N#CC1C(=O)NC(c2ccccc2)=CC1c1ccccc1 (stereo not given) | 124* | -246 | -55 | -40 | -74 | 110* | 103*
COc1cc(OCc2ccccc2)c2c(CCC(=O)O)cc(=O)oc2c1 | 89* | i | i | i | i | 59* | 58*
CC(C)C[C@H](NC(=O)c1nc[nH]c1C(=O)NC(c1ccccc1)c1ccccc1)C(=O)OC(C)(C)C | 1 | 7 | 6 | 4 | 2 | . | .
Clc1ccccc1NCSC1=NCCS1 | 0 | -4 | 0 | 1 | -5 | . | .
O=C(COc1ccc(Br)cc1)NN1C(=O)c2ccccc2C1=O | 0 | 1 | -4 | 0 | -1 | . | .
CCOc1cccc(C(=O)Nc2ccc3ccccc3c2)c1 | 0 | 10 | -8 | -4 | 7 | . | .
CC(C)(C)N(Cc1ccccc1)C(=O)COC(=O)Cn1cnc2ccccc2c1=O | 15* | -5 | -4 | 5 | 4 | 1 | 1
Brc1ccc(/C=C/C=N/Nc2nc3ccccc3s2)cc1 | -1 | 0 | -20 | -13 | -3 | . | .
CNc1cncc(-c2ccc(CN3CCOCC3)cc2)n1 | 82* | i | i | i | i | 67* | 78*
CC[C@]12c3[nH]c4cc(-c5ccco5)ccc4c3CCN1C(=O)[C@@H](CC(=O)NC(C)(C)C)C[C@@H]2C(=O)N1CCN(C(=O)C2CC2)CC1 | 144* | i | i | i | -181 | 203* | 163*
O=C1c2ccccc2C(=O)N1CCC(=O)N1CCCc2ccccc21 | 0 | 5 | 1 | 2 | -3 | . | .
